GI50 data for 8 substances are collected here from ChEMBL document CHEMBL1201862, “PubChem BioAssay data set” (2004).

Hit rate of the full screen: of about 58,000 sequences, about 3,600 (6.2%) were called active. No stated cut-off is given here; in the data, active = GI50 up to about 1.1 µM and inactive = higher. This excerpt belongs to a sample that is enriched for actives. Entries with a potency or affinity are not part of this list.

For the assay, the system named is NCI-H23.
With “mu-(1,7-nanodiamine-N,N')bis-(cis-aminedichloroplatimum (II)), CHEMBL2146215”, it took 4.37 µM to inhibit growth by half (GI50). In the case of CISPLATIN, CHEMBL11359, the GI50 was 0.783 µM. On to “[Bis(aminomethyl)pentamethylenesilane]tetrachloropaltinum(IV), CHEMBL2146204”, for which the concentration for 50% growth inhibition (GI50) was 1.51 µM. The substance “[Bis(aminomethyl)pentamethylenesilane]dichloropaltinum(II), CHEMBL2146202” yielded a GI50 of 4.59 µM.

The substance “[Bis(aminomethyl)dimethylsilane]tetrachloroplatinum(IV), CHEMBL2146190” registered a 50% growth inhibitory concentration (GI50) of 3.98 µM. With “[Bis(aminomethyl)tetramethylenesilane]dichloropaltinum(II), CHEMBL2146205”, it took 13.5 µM to inhibit growth by half (GI50). This GI50 is about 3.4-fold higher than that of the substance before. Turning to “[Bis(aminomethyl)tetramethylenesilane]tetrachloropaltinum(IV), CHEMBL2146189”, the concentration for 50% growth inhibition (GI50) is 3.33 µM. For the substance “[Bis(aminomethyl)diethylsilane]tetrachloroplatinum(IV), CHEMBL2146203”, the GI50 amounted to 2.79 µM.

By GI50 is commonly meant the concentration at which growth is held to half of that of the control. A lower GI50 goes with greater sensitivity of the cells.
